We go through 39 compounds from PubChem BioAssay (NCATS).

Records with an inconclusive call do not appear. Where a call stands in place of a potency, no number is given. Values without a mark were called inactive. Active and inactive are the calls of the source. The call rests on the fitted dose curve; in most records, active means well fitted inhibition curve with a large enough effect; inconclusive means small, poorly fitted or top-dose-only effect; inactive means flat fitted curve, though single readings scatter.

This assay can be described thus: qHTS for Inhibitors of Plasmodium falciparum (DD2) proliferation (AID 504314).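 Further: parasite DNA measured by SYBR Green fluorescence after red cell lysis.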 As to conditions: P. falciparum Dd2 in erythrocytes, SYBR Green growth, 72 h; series mostly up to 6.11 µM. An outline of the steps: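 Erythrocytes infected with P. falciparum (0.3% parasitemia, 2.5% hematocrit final) were incubated with compounds for 72 h at 37C, 5% CO2. Parasite DNA was detected by SYBR Green I fluorescence after saponin/Triton lysis, normalized to artemisinin (0.29 uM) and DMSO controls.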
Background: In qHTS, concentration-response curves come from the screen itself.
Regarding `COC(=O)C12CC3(CCC4C5C(C(OCc6ccccc6)C41)C52)OCCO3` (centres undefined), the Potency result is “inactive”.
As for `COc1ccc2c(c1)O[C@@H](c1cccc(C(F)(F)F)c1)[C@H](OC(=O)Nc1ccc(OC(F)F)cc1)C2=O`, the Potency result was “inactive”.
Still for that read-out and setting: in the case of `COC(=O)C1=C(C)C(=O)[C@]2(O)c3ccccc3N(C)[C@]12C` it was “inactive”; in that of `CCC12C=C(C=Cc3ccccc3)C(CC)(C1)C(c1ccccc1)CC2=O` (centres undefined), “inactive”; in that of `COC(=O)[C@@H]1[C@@H](c2ccccc2)NC(=O)N(Cc2ccccc2)[C@@H]1C`, “inactive”.
Still for that read-out and setting: the entry for `CC(C)=CCCC(C)=CCON=C1C[C@@H](O)[C@@H](O)[C@@H]2[C@H]3C(=O)N(Cc4ccc5c(c4)OCO5)C(=O)[C@@H]3CC[C@H]12` is “inactive”; for `COC(=O)N1C(c2ccccc2)=Cc2ccccc2C1CC(C)=O` (centres undefined) it is “inactive”; for `CCCCS(=O)(=O)N1CCc2nc(-c3ccccc3)c3c(c2C1)CO[C@@H](C)C3` it is “inactive”.
Same read-out and setting: the entry for `FC(F)(F)c1ccc(-c2nc(-c3ccccc3)oc2Nc2ccc3ccccc3c2)cc1` is “inactive”.
For the compound `COC[C@@H](O)[C@H]1OCc2ccccc2[C@H]1C=Cc1ccccc1`, the Potency entry was “inactive”.
Still for that read-out and setting: in the case of `C=CC[C@@]1(c2ccc(OC)cc2)Oc2ccccc2C2=NCCN=C21` it was “inactive”; in that of `O=C(C=Cc1ccccc1)N1CCC[C@H]1CO`, “inactive”; in that of `CCN(CC)CC(O)CN1CCCCc2nc(C)c(C)cc21` (centres undefined), “inactive”.
On the same count and under the same terms, the entry for `CC1(C)O[C@H]2O[C@H]([C@H](O)CON=C3[C@H]4CCn5c(=O)n(-c6ccccc6)c(=O)n5[C@@H]4[C@H](O)[C@@H]4O[C@H]34)[C@H](O)[C@@H]2O1` is “inactive”; for `CCCCC1=CC2=CC(=O)C(C)(OC(=O)c3cnc4ccccc4n3)C(=O)C2=CO1` (centres undefined) it is “inactive”.
On to `COC(=O)CC=C[C@@H](C)[C@@H](C=NOC[C@@H](O)COCc1ccco1)NS(=O)(=O)c1ccc(C)cc1`, for which the Potency entry was “inactive”.
The same measure, in the same setting: the entry for `COc1ccc2c(c1)C(=O)[C@@H](OC(=O)NCCc1ccc(OC)c(OC)c1)[C@H](c1ccc(OC)c(Br)c1)O2` is “inactive”; for `CC(CCN1CCc2nc(-c3ccccc3)c(-c3ccccc3)cc2C1)=NOC[C@@H](O)COCc1ccco1` it is “inactive”; for `CC=CC(=O)C[C@H]1CC[C@@H](C)[C@@H](CCO)O1` it is “inactive”.
Same read-out and setting: in the case of `C=C(C(C)=O)C(O)c1ccccc1` (centres undefined) it was “inactive”.
For the compound `COC(=O)CCC(=O)OC1(C)C(=O)C=C2C=C(C3CC3)N(c3ccc(CO)cc3)C=C2C1=O` (centres undefined), the activity, negative = inhibition was -5.46% [at 1.12 µM].
On to `CCC(=O)C[C@@H](NC(=O)OC)c1ccc(F)cc1`, for which the Potency entry was “inactive”.
Same read-out and setting: in the case of `C[C@H]1Cc2c(COc3ccccc3)nc3c(c2CO1)CN(C(=O)C1CC1)CC3` it was “inactive”; in that of `C=CCC(Nc1ccc(OC)cc1)(C(=O)OCC)c1ccccc1` (centres undefined), “inactive”.
As to `CCCCCCCc1cc2ccccc2c2c(C(=O)OC)c(C(=O)OC)c(C(=O)OC)n12`, the Potency result is “inactive”.
Same read-out and setting: in the case of `Cc1ccc2[nH]c3nc(CCCn4ccnc4-c4ccccc4)nnc3c2c1` it was “inactive”; in that of `CCCCC[C@]12Cc3cc(OC)c(OC)cc3[C@H](O1)c1c(cc(C)n(-c3ccccc3)c1=O)O2`, “inactive”; in that of `CC(CCC(=O)OC[C@H]1O[C@H](C#Cc2ccccc2)C=C[C@H]1Oc1ccc(C)cc1)=NO[C@H](C)c1cn([C@H](CO)Cc2ccccc2)nn1`, “inactive”.
On the same count and under the same terms, in the case of `COC(=O)C1=C(C(=O)OC)[C@@H]2N(C)c3ccccc3[C@@]23CCC(=O)N(CCCOC(C)C)C3=N1` it was “inactive”; in that of `COC(=O)[C@H](COC(C)(C)C)NC(=O)O[C@@H]1C(=O)c2ccc(OC)cc2O[C@H]1c1cccc(C(F)(F)F)c1`, “inactive”; in that of `COC1=C[C@H](C(=O)NC2CCN(Cc3ccccc3)CC2)[C@@]2(C)Cc3ccccc3[C@@H]2CC1=O`, “inactive”.
On the same count and under the same terms, in the case of `COCCN1C(=O)CC[C@@]23C1=NC(C(=O)OC)=C(C(=O)OC)[C@@H]2N(CC=C(C)C)c1ccccc13` it was “inactive”; in that of `C#CC[C@@]1(C(=O)OC)C=C[C@@H](C)[C@H](c2ccccc2Br)N1C(=O)C(F)(F)F`, “inactive”; in that of `COC(=O)C1(C(=O)OC)C[C@@H]2CON=C2[C@@H]1c1ccccc1`, “inactive”.
On to `C[C@H](NC(=O)N1CCc2nc(-c3ccccc3)c3c(c2C1)CO[C@@H](C)C3)c1ccccc1`, for which the activity, negative = inhibition is 3.91% [at 1.12 µM].
As for `CC(C)CON=C1C[C@@H](O)[C@@H](O)[C@@H]2[C@H]3C(=O)N(Cc4ccc5c(c4)OCO5)C(=O)[C@@H]3CC[C@@H]12`, the Potency entry was “inactive”.
For `COc1ccc2c(c1)CO[C@H]([C@H](O)CO)[C@H]2C=Cc1ccccc1`, the Potency result is “inactive”.
On the same count and under the same terms, in the case of `COC(=O)C1=C(C(=O)OC)[C@@H]2N(CC=C(C)C)c3ccccc3[C@@]23CCC(=O)N(CCc2ccccn2)C3=N1` it was “inactive”.
As for `CC(CCN1CCCc2nc(C)c(C)cc21)=NOC[C@@H](O)[C@H]1O[C@@H]2OC(C)(C)O[C@H]2[C@@H]1O`, the Potency result was “inactive”.
